# Measured values from the supplement of paper PMC6555819.
# System: VDR:RXRa (NR concentration 270 nM, RXRa partner concentration 90 nM)
# Assay: PBM binding z-score (relative to random genomic background probes); higher = stronger binding; sequences stand for … in GC…GCGATTGACAGCGTAGAATGAAGG
# Procedure: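 Protein-binding microarray (Agilent 4x180K custom design, double-stranded 60-nt probes: 5' GC cap, 34-nt variable region, 24-nt constant primer region; full probe sequence given). Purified or IVT nuclear receptor:RXRα heterodimers (3:1 NR:RXRα, mostly 270:90 nM) or homodimers were incubated for 1 h in PBS with 2% milk and no ligand, then detected with Alexa488 antibodies. Fluorescence from o1-orientation probes (~5 replicates averaged) was converted to z-scores against 500 random hg19 background probes. Variable regions are seed direct-repeat (DR0–DR5) sites, all their single-nucleotide variants and half-site ablations.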
row,Sequence,PBM binding z-score
1,ATCGAAACGTCGAGGTGAGTATAGAGAAAGGGAA,-0.325
2,CCAGACAGGAGAGAAGGTAACTCAGCCTCGATTA,-0.312
3,TCTGCTAGGTCAGTTGGTAAGCTAACGAGCTGCC,-0.00155
4,CGTCCCAGGTCAGAGAGGTCAGTGAATGCCGAGT,6.8
5,TGAATGAGGTTAAAGATTAGGGAACGTGGCGTCG,1.44
6,TGAATGAGGTTATATGATCAGGGAACGTTGCAAA,1.33
7,CCGAGTAGGTTATGAGGCATTCAGGCAACGGTGA,-0.286
8,ACTCGGAGGAGAAAGGTCAGAGCTACGCCAGTGA,2.16
9,TCTATTAGTTCAAGGGCAACCGACGAGTCCGTTT,2.38
10,CAAACTAGGTCACCGGAAGGTCAAATTCCGCATG,5.9
11,CGAACTAGGTCATAGACAGGACAGTGAATAGTAA,1.78
12,TCGAGTAGGTTAGTTGGGGCATTCAGCCAACATA,0.811
13,ATATGGAGGTTATCGGGTCATTCAGTTTGCGCAT,5.78
14,AGTCAAAGTTCGTCTAGGTAACGTAAGATATGCT,2.59
15,GATTCAGGGTCAAGGCCAGAGTACGCGTATTGAT,4.89
16,ATATGTAGGTTAAGGATCATTCAGGTTGGTTCGC,1.45
17,CCTTACGGGTCACGAGTTTATAGCACGACGAGCG,5.73
18,CAAACTAGTTCAAAGGTCAAAGTCGAGCCAACCA,6.02
19,TCCATTAGTTGAAGGGCAACCGACGAGTCCGTTT,1.02
20,TCTCGGATGACACGAAGGTCAGAGCTTTCCAGAG,1.46

row,Sequence,PBM binding z-score
1,CCTAGTTCGTCAAGGTCACACACGCTATAGGTAC,6.46
2,ACAGACAGGTGAGTGAAGGTAACTCACCTGGACG,-0.173
3,CCTCGGATGACAACAGGAGGTCAGAGCTGCCAGA,1.55
4,TAGCCTAGGTCATTCAGGGGCCAGGATAGAAAGC,2.94
5,ATCGAAAGGTCGATGTGAGTATAGAGAAAGGGAA,1.97
6,GCTTACGGGTCAAAGGTTATTGCATGAATAGAAT,5.54
7,TCTAGCAGGCCAGAGGGTCACCCAAGAGGTACGG,1.71
8,AGAACGAGGGCCCGCTGAGTTGATAGCAGAGTAG,-1.03
9,AGAATGAGGTTAAGAACAGGGAAACAGAATACAT,1.04
10,TCAATTAGTTGATTAGGGCAACCGAAACAGCGGA,0.35
11,TCTTGTAGATCAAAAGAGGTTAAGAAAGTGCGCT,1.72
12,CCTAGTTTGTCAAGGTCACACACGCTATAGGTAC,4.46
13,CCTCGGAGGACAACAGGTGGTCAGAGCTGCCAGA,-0.645
14,CGAACTAGGGCATTGACAGGACAGTGAATAGTAA,-0.141
15,GCAGACAGATGAAACGCAGGTAACTCAGGGTGGC,-0.643
16,CTACCCAGGTGAACAAGGTCGTTGATTACTATTC,5.31
17,CTACGAAGGTGAACAAGGTCGTTGATTACTATTC,6.15
18,CAAACTAGGTCATAGAGGTCAAAGTCCGTGCGTA,7.8
19,TCTGCTAGGTCAGTTGGTCAGCTATCGAGCTGCC,0.206
20,CCGACTGGGACAGAAAGGTTACCATACCATCCGG,0.351
